Screening results: PubChem, several laboratories
An excerpt weighted towards active compounds, which were near 21% of everything screened.
CYP2C9 activ: increases human cytochrome P450 2C9 activity; AID 1024; 1.4% of 96,000 active; activation factor at 5 µM; recombinant CYP2C9, luciferin-H conversion, luminescence; hits give high values; factor 1 = untreated enzyme, 0 = blocked;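 active = activation factor of 2 or more for CYP2C9 at a 5 µM dose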;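 note: 0 = sulfaphenazole-blocked wells and 1 = vehicle-only wells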
CYP2C19 act: activators of human cytochrome P450 2C19; AID 1025; P33261; 96,000 tested, under 10 active; activation factor at 5 µM; recombinant CYP2C19, luciferin-H EGE luminescence; hits give high values; 0 = fully inhibited enzyme, 1 = untreated enzyme;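 active = activation factor of at least 2 at 5 µM in the primary screen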;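 note: 0 = wells with 2.5 mM tranylcypromine and 1 = vehicle-only wells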
Target sequence (P33261 whole entry, looked up): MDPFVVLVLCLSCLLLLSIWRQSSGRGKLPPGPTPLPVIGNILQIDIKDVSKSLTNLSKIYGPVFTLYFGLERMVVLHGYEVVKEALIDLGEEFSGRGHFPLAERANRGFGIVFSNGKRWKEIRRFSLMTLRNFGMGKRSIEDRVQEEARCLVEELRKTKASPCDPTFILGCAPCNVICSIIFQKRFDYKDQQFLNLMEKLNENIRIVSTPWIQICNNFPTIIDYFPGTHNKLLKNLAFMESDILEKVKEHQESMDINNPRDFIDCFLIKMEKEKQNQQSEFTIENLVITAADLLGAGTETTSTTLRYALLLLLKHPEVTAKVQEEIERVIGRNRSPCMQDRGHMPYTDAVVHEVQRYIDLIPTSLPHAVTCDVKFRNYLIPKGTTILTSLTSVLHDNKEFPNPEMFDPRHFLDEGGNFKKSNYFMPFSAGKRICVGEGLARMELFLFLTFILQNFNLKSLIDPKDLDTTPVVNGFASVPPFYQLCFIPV
CYP2C9 inh: human CYP2C9 inhibition. P11712. CYP2C9 Supersomes, luciferin-H conversion, luminescence. inhibition, % at 5 µM. 20% of 96,000 active. AID 777;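 active = blocking of liver enzyme CYP2C9 beyond about 50% at 5 µM, limit read from the data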
CYP2C19 inhib: inhibitors of human CYP2C19; CYP2C19 Supersomes, luciferin-H EGE luminescence, 30 min; inhibition, % at 5 µM; P33261; 21% of 96,000 active;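 active = CYP2C19 inhibition above a set limit at 5 µM in the primary screen, cut at about 50% in these data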;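 note: plate controls were negative control wells for no effect and 2.5 mM tranylcypromine positive control for full effect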
MRP reversal: MRP-mediated drug resistance reversal. H69AR cells + 2 uM doxorubicin, CellTiter-Glo, 72 h. differential viability (reversal), % at 10 µM. 0.04% of 85,000 active. AID 602;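 active = viability drop by adding the cancer drug above about 55%, with treated viability meeting a 40% cutoff, limit read from the data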;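 note: viability without doxorubicin minus viability with 2 µM doxorubicin for each compound; larger differential means the compound sensitizes cells more to doxorubicin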
MRP1 act: activators of MRP-1. viability increase, % at 10 µM. 0.61% of 140,000 active. H69AR cells + doxorubicin, viability rescue, CellTiter-Glo;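 active = viability gain under doxorubicin at or above a set limit, the compound median plus 3 SD, cut at about 4.7% in these data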;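 note: MRP-1 overexpressing cells given doxorubicin 25 µM after compound pretreatment; 18-22 h compound pretreatment then 72 h with doxorubicin before readout; 0% = doxorubicin-only wells and 100% = vehicle-treated cells without doxorubicin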
Starred values were filed as active, the others as inactive; x = not tested or not shown.

SMILES	CYP2C9 activ	CYP2C19 act	CYP2C9 inh	CYP2C19 inhib	MRP reversal	MRP1 act
O=C(CN1CCCCC1)NCCNc1ccc(C(F)(F)F)cc1[N+](=O)[O-]	x	x	x	x	x	0
Cc1csc(SCC(=O)NCCc2ccc(Cl)cc2Cl)n1	x	x	x	x	x	2
COc1ccc(CN(C(=O)c2ccco2)c2ccc(Br)cc2)cc1OC	0.1	0.2	89*	80*	x	-3
N#Cc1cccc(NC(=O)COC(=O)c2cccc(N3C(=O)c4ccccc4C3=O)c2)c1	x	x	x	x	x	0
CCn1c(NCc2cccs2)nc2ccccc21	1.5	0.4	-54	57*	-6	-1
CC(=O)Nc1ccc(NC(=O)C(C)O/N=C/c2cccc([N+](=O)[O-])c2)cc1 (stereo unspecified)	0.4	0.6	60*	41	x	0
CCc1ccc2c(c1)cc(CN(C(=S)Nc1cccc(C)c1)C1CC1)c1nnnn12	0.3	1	68*	1	x	-6
Cc1ccc(S(=O)(=O)NCCC(=O)Nc2ccc3c(c2)OCO3)cc1	0.1	0.2	95*	84*	7	-3
O=C(Nc1cccnc1)c1cccc(F)c1	x	x	x	x	x	1
CC(=O)c1cccc(S(=O)(=O)NCC(c2ccco2)N2CCCCC2)c1 (stereo unspecified)	0.9	0.2	9	75*	13	-3
Cc1nnc(SCC(=O)NCc2ccco2)n1-c1ccc(F)cc1	x	x	x	x	7	1
COc1ccc(NC(=S)NCCc2c[nH]c3ccccc23)c(OC)c1	x	x	x	x	x	-3
COc1ccc(CNC(=O)CN(CC2CCCO2)C(=O)CNS(=O)(=O)c2ccc(F)cc2)cc1 (stereo unspecified)	0.6	0.6	38	42	11	-2
COc1ccc(/C=N/n2c(N)c(S(=O)(=O)c3cccs3)c3nc4ccccc4nc32)cc1OC	0.2	1	77*	1	-1	-4
CCOc1ccc(N2C(=O)CC(NCCc3ccncc3)C2=O)cc1 (stereo unspecified)	0.6	0.5	35	52*	6	-1
CCCC(=O)NC(=S)Nc1ccc(C(C)=O)cc1	x	x	x	x	x	11*
COc1ccc(C(=O)N2CCc3cc(OC)c(OC)cc3C2c2cccc([N+](=O)[O-])c2)cc1OC (stereo unspecified)	0.3	0.8	69*	19	x	-2
CCOC(=O)Nc1c(C(=O)OC)[nH]c2cccc(OC)c12	0.9	0.8	10	17	3	0
O=c1[nH]c(Cn2nnc(-c3ccccc3)n2)nc2scc(-c3ccccc3)c12	0.2	0.7	82*	35	-3	1
CC(C)Oc1cccc(C(=O)Nc2ccc(NC(=O)c3ccco3)cc2)c1	0.7	0.7	34	29	11	-5
COC(=O)CC1SC(=O)NC1=O (stereo unspecified)	1.1	1.1	-12	-14	14	7.2*
CCCCCCCCSc1nnc(CSc2nc3nc(C)cc(C)n3n2)o1	0.8	0.8	21	16	x	-2
Cn1c(CCNC(=O)c2ccccc2)nc2cc(NC(=O)C3CCCCC3)ccc21	0.8	0.9	20	10	9	-2
CCCc1ccc(Oc2cn[nH]c2-c2ccc(O)c(C)c2O)cc1	0	0	99*	98*	-9	-3
COc1cc(/C=N/NC(=O)CCC(=O)NCc2ccccc2)cc(OC)c1OC	x	x	x	x	x	-2
SMILES	CYP2C9 activ	CYP2C19 act	CYP2C9 inh	CYP2C19 inhib	MRP reversal	MRP1 act
CC(C)N(C(=O)COc1ccc(Br)cc1Cl)C(C)C	0.4	0.1	60*	94*	1	-1
O=C(CSc1nc2ccccc2o1)Nc1cc(C(F)(F)F)ccc1N1CCOCC1	0.6	0.5	39	46	x	-1
CCOc1ccc(OCC)c(NC(=O)C2CCN(c3ncccn3)CC2)c1	0.5	0.7	52*	30	-9	-1
Cc1ccsc1CNn1cnnc1SCc1ccc(Cl)cc1	x	x	x	x	19	6.3*
COC(=O)c1ccc(CSc2nc3ccccc3c(=O)n2Cc2ccco2)o1	0	0	100*	97*	7	0
CN(C)c1nccc(N(Cc2ccccc2)Cc2ccccc2)c1C#N	0.4	0.7	65*	27	7	-2
CCN1C(=O)c2ccccc2Sc2ccc(C(=O)NCCN3CCOCC3)cc21	x	x	x	x	10	-2
CCCn1c(SCC(=O)N2CCCc3ccccc32)nnc1-c1ccco1	1	0.5	0	52*	17	-1
CN(CCCNC(=O)C1CCN(S(=O)(=O)N2CCC3(CC2)OCCO3)CC1)Cc1ccccc1	0.9	0.9	8	8	20	-1
CCN(C(=O)c1ccccc1Cl)c1ccccc1	1	0.4	4	62*	6	-1
CCn1cc(C2=NOC(C(=O)Nc3ccccc3C(=O)OC)C2)c(C)n1 (stereo unspecified)	2.5*	0.8	-148	24	4	0
CCc1ccc(C2=Nn3c(nnc3-c3cccs3)SC2)cc1	1	1.1	-4	-8	x	0
N/C(Cc1ccc(Cl)cc1)=N\OC(=O)c1ccccc1	0.4	0.3	63*	66*	2	-3
CCN(CC)S(=O)(=O)c1ccc(-c2ccc(S(=O)(=O)N(CC)CC)cc2)cc1	0.6	0.9	37	9	8	0
COC(=O)c1cccnc1NC(=S)NNC(=O)c1ccncc1	0.7	0.2	25	84*	-10	-2
CCn1c(Cc2ccccc2)nnc1SCC(=O)Nc1ccccc1N1CCOCC1	x	x	x	x	1	-3
Cc1sc2cc(-c3cccc([N+](=O)[O-])c3)c(-c3cccc([N+](=O)[O-])c3)c[n+]2c1C	x	x	x	x	x	-1
CC(C)COP(=O)(CNC(=O)CN1C(=O)c2ccccc2S1(=O)=O)OCC(C)C	x	x	x	x	x	1
C/C(=N/NS(=O)(=O)c1ccc(C)cc1)c1ccc(NC(=O)C(F)(F)F)cc1	x	x	x	x	x	-2
CCn1c(=O)cc(OCC(=O)NCc2cccnc2)c2ccccc21	1	1.1	-5	-10	-1	-3
O=C(/C=C/NNC(=O)c1ccccc1)c1ccc(Br)cc1	0.7	0.7	29	30	-28	6.0*
CCCSc1nnc(NC(=O)c2sc3nc(-c4cccs4)ccc3c2N)s1	0.5	0.6	53*	36	x	0
Fc1cccc(Nc2cc(-n3cccn3)ncn2)c1	x	x	x	x	-22	0
COc1cccc(-n2nnnc2SCC(=O)Nc2cccc(NC(C)=O)c2)c1	0.5	0.6	50*	38	5	-2
CC1Cc2ccccc2N1C(=O)CSc1nnc(-c2ccccc2)c(-c2ccccc2)n1 (stereo unspecified)	0	0.2	100*	85*	x	-3
Cc1ccccc1Cn1nc(C)c(NC(=O)C2c3ccccc3Oc3ccccc32)c1C	x	x	x	x	x	-2
O=C1c2cccnc2C(=O)N1Cc1ccc(F)cc1	1	0.8	3	18	8	1
